Source: the supplement of paper PMC11732987, “Enantioselective OTUD7B fragment discovery through chemoproteomics screening and high-throughput optimisation” (Communications Chemistry, 2025)

What follows are targets tested with ClCC(=O)NC1(CCCC1)C#N (assay: log2 ratio of Biotin-Ahx-Ub-VS probe labelling (compound/DMSO); higher = less target engagement, active = hit call of the paper (q ≤ 0.05, log2 ratio ≤ -1)). Conditions: compound concentration: 50uM; treatment time: 3 h.
Procedure: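 Round 2 competitive ABPP in HEK293T lysate. Compounds were tested at 50 and 200 µM for 3 h, followed by Biotin-Ahx-Ub-VS enrichment and diaPASEF LC-MS/MS. Values are the average log2 ratio (compound/DMSO) from an unpaired t-test (n=3 treated, n=26 DMSO).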

UniProt Q5VVQ6, sequence (Q5VVQ6 whole entry): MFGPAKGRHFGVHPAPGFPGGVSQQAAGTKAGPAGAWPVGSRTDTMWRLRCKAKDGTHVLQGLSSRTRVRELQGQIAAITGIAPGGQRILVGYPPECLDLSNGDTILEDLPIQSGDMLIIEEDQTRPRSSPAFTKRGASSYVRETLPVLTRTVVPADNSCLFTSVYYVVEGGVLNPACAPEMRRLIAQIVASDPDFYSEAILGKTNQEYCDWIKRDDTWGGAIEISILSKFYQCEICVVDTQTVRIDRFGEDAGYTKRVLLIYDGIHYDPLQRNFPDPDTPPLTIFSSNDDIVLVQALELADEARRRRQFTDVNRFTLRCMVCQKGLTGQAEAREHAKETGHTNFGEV
UniProt O75317, sequence (O75317 whole entry): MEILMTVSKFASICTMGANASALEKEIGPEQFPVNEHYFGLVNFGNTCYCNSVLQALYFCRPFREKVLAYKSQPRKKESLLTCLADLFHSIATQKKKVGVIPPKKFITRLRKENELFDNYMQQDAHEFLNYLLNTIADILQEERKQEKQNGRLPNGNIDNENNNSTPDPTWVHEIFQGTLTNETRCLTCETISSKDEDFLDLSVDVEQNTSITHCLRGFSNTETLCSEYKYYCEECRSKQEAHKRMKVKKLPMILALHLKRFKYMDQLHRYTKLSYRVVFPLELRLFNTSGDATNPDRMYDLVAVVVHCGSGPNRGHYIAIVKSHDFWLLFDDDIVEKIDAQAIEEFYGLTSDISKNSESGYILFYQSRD
UniProt Q9NP73, sequence (Q9NP73 whole entry): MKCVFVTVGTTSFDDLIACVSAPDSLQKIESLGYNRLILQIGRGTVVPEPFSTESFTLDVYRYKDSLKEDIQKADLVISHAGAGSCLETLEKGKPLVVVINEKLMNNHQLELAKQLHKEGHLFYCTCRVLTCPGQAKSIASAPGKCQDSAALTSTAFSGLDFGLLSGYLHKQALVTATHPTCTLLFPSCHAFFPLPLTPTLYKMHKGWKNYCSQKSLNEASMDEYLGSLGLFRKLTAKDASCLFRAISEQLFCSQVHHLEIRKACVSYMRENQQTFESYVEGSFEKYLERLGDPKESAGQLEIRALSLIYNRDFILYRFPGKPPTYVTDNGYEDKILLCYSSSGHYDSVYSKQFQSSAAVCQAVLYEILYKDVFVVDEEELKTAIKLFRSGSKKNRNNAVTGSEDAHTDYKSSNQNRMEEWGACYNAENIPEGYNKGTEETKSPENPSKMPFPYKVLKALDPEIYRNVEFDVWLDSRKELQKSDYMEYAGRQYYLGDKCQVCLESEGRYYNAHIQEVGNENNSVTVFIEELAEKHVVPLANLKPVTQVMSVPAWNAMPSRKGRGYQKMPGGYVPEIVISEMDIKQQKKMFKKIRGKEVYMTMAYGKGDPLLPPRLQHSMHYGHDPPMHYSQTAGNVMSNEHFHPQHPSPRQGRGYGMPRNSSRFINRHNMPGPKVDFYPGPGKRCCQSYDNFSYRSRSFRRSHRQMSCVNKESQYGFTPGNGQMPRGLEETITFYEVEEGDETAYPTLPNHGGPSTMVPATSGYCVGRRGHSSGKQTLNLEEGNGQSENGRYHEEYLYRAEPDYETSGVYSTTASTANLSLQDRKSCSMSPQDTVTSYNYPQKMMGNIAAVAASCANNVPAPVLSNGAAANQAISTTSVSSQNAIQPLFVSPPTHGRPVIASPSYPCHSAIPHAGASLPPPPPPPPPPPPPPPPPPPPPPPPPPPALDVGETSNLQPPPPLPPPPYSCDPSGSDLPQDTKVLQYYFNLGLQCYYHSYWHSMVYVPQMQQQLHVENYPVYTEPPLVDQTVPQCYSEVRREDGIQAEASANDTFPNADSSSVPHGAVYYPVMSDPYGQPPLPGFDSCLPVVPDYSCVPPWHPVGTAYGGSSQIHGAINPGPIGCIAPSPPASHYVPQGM
UniProt Q01804, sequence (Q01804 whole entry): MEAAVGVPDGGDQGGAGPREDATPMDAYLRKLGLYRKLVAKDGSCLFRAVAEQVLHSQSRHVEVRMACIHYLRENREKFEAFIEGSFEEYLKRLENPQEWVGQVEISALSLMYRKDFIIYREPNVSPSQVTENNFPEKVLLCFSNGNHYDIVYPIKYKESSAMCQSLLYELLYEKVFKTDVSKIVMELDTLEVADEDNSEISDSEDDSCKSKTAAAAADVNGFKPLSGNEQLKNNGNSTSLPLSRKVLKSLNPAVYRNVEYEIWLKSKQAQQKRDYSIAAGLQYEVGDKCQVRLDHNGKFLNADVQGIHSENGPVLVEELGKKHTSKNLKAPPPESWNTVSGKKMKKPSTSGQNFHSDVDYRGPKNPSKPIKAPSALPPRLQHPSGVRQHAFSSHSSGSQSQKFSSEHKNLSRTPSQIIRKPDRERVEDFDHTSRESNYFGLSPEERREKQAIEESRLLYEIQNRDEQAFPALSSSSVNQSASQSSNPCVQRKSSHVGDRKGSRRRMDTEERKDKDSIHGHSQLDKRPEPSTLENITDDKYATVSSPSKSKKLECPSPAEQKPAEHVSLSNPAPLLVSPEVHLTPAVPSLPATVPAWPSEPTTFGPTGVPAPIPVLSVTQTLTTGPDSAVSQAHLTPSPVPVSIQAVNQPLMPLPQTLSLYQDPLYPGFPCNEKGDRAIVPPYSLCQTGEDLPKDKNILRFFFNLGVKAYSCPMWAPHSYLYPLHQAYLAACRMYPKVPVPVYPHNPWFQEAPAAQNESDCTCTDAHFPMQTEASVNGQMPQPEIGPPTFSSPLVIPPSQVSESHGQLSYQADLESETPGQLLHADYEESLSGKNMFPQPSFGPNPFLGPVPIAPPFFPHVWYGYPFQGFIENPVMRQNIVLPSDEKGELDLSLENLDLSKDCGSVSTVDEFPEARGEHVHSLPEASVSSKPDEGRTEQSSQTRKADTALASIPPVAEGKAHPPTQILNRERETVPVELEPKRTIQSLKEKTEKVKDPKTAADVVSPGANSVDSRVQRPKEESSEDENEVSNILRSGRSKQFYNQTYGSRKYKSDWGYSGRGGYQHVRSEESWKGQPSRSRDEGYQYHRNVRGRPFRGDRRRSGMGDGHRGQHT
UniProt Q53GS9, sequence (Q53GS9 whole entry): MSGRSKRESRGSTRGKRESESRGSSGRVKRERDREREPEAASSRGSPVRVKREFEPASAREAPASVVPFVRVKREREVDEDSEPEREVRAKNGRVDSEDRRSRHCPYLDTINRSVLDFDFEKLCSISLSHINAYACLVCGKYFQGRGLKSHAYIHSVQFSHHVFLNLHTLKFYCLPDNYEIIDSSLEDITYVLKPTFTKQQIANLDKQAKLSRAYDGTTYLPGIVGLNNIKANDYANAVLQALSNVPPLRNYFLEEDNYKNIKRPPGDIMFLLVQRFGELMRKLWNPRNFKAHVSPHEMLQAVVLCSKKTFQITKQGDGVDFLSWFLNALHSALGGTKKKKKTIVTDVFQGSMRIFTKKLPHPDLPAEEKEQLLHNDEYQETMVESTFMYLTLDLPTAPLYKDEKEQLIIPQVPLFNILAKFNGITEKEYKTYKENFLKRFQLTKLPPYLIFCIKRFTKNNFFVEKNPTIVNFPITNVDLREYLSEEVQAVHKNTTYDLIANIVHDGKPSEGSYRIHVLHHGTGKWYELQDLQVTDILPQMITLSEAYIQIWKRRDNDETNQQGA
UniProt Q9P2H5, sequence (Q9P2H5 whole entry): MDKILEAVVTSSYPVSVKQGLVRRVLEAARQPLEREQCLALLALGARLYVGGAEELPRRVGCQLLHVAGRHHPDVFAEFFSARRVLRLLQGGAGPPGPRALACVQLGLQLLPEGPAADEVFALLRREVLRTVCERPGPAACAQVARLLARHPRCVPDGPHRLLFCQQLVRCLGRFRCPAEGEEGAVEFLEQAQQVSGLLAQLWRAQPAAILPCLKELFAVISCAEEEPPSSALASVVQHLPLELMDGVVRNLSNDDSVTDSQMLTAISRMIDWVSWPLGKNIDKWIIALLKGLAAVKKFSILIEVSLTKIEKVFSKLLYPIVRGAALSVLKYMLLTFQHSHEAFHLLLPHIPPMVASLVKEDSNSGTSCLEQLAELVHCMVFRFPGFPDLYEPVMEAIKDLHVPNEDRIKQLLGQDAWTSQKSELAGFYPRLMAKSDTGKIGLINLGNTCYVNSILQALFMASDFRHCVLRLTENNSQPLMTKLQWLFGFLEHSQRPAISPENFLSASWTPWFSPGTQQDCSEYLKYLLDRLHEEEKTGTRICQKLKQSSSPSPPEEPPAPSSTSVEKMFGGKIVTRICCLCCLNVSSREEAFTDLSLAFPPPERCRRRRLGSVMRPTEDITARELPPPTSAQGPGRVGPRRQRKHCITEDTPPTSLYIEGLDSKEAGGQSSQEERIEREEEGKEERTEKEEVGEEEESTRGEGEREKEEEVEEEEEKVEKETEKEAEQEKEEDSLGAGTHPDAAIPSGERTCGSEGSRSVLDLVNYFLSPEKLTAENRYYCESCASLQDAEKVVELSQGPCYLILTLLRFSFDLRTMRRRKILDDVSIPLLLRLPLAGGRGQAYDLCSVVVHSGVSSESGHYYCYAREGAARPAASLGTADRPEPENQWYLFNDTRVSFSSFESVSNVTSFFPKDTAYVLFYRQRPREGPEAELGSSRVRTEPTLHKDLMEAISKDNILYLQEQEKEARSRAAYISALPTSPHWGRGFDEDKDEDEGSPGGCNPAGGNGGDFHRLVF
UniProt P62068, sequence (P62068 whole entry): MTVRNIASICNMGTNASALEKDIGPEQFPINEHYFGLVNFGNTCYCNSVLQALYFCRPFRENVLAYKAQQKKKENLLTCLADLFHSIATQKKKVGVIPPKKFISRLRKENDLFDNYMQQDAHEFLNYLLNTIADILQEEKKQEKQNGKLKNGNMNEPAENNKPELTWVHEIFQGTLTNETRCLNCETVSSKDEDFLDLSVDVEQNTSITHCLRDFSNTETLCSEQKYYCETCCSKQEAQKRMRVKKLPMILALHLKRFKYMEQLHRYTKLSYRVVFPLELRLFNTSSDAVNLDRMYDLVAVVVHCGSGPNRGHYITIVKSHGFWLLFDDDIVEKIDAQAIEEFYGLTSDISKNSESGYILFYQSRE

Target | log2 ratio of Biotin-Ahx-Ub-VS probe labelling
USP39 (UniProt Q53GS9) | 0.213 (inactive)
UniProt Q5T2D3 | -0.0676 (inactive)
UniProt Q9P2H5 | -0.223 (inactive)
EIF3H (UniProt O15372) | -0.0689 (inactive)
USP46 (UniProt P62068) | -0.274 (inactive)
YOD1 (UniProt Q5VVQ6) | -0.0389 (inactive)
UniProt Q8TE49 | -0.765 (inactive)
USP4 (UniProt Q13107) | -0.0435 (inactive)
USP15 (UniProt Q9Y4E8) | -0.194 (inactive)
USP7 (UniProt Q93009) | -0.163 (inactive)
USP22 (UniProt Q9UPT9) | 0.0772 (inactive)
USP5 (UniProt P45974) | -0.165 (inactive)
OTUD4 (UniProt Q01804) | -1.46 (active)
USP12 (UniProt O75317) | -0.429 (inactive)
ALG13 (UniProt Q9NP73) | -0.154 (inactive)
USP54 (UniProt Q70EL1) | -0.959 (inactive)
BAP1 (UniProt Q92560) | -1.04 (active)
MINDY4 (UniProt Q4G0A6) | -0.742 (inactive)
USP28 (UniProt Q96RU2) | 0.02 (inactive)
USP34 (UniProt Q70CQ2) | -0.504 (inactive)

Same assay, conditions: compound concentration: 200uM; treatment time: 3 h

Target | log2 ratio of Biotin-Ahx-Ub-VS probe labelling
USP39 (UniProt Q53GS9) | -0.0479 (inactive)
UniProt Q5T2D3 | -0.0477 (inactive)
UniProt Q9P2H5 | -0.102 (inactive)
EIF3H (UniProt O15372) | 0.0852 (inactive)
USP46 (UniProt P62068) | -0.249 (inactive)
YOD1 (UniProt Q5VVQ6) | 0.0083 (inactive)
UniProt Q8TE49 | -1.08 (active)
USP4 (UniProt Q13107) | -0.588 (inactive)
USP15 (UniProt Q9Y4E8) | -0.0271 (inactive)
USP7 (UniProt Q93009) | -0.0621 (inactive)
USP22 (UniProt Q9UPT9) | -0.266 (inactive)
USP5 (UniProt P45974) | -0.145 (inactive)
OTUD4 (UniProt Q01804) | -1.76 (active)
USP12 (UniProt O75317) | 0.0646 (inactive)
ALG13 (UniProt Q9NP73) | 0.381 (inactive)
USP54 (UniProt Q70EL1) | -2.5 (active)
BAP1 (UniProt Q92560) | -2.81 (active)
MINDY4 (UniProt Q4G0A6) | 0.517 (inactive)
USP28 (UniProt Q96RU2) | -0.257 (inactive)
USP34 (UniProt Q70CQ2) | -0.364 (inactive)
